A short description of test [1]: NCI Yeast Anticancer Drug Screen. Data for the rad50 strain (AID 155).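 Note: 0% = growth of vehicle-only cultures of the same strain.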 To be noted: S. cerevisiae rad50 strain growth inhibition; at 50.0 µM; stronger effect = higher value. Put shortly: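 Growth of the mutant yeast was measured after compound exposure and referenced to vehicle-treated cultures.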
The nature of test [2]: NCI Yeast Anticancer Drug Screen. Data for the mec2-1 strain (AID 157). As to conditions: S. cerevisiae mec2-1 strain, at 50.0 µM, stronger effect = higher value. Put shortly: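 Strain: mec2-1 (DNA repair/cell cycle alteration). Compound exposure, then growth measured; inhibition expressed relative to vehicle.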
Test [3] can be described thus: NCI Yeast Anticancer Drug Screen. Data for the sgs1 mgt1 strain (AID 161).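 Note: 0% = growth of cultures given vehicle only.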 To be noted: S. cerevisiae sgs1 mgt1 strain, at 50.0 µM, stronger effect = higher value. Put shortly:
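Test agents were incubated with a DNA-repair-mutant yeast strain. Growth was then read and compared against vehicle-treated controls.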

Test [4] is described as follows: NCI Yeast Anticancer Drug Screen. Data for the cln2 rad14 strain (AID 165).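 Note: 0% = growth equal to vehicle treated cultures.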 To be noted: S. cerevisiae cln2 rad14 strain, at 50.0 µM, stronger effect = higher value. The method, boiled down: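 Compounds are applied to the cln2 rad14 yeast strain, and growth is then compared with that of vehicle-treated cultures to give inhibition.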
Test [5] in a line: NCI Yeast Anticancer Drug Screen. Data for the bub3 strain (AID 167). To be noted: S. cerevisiae bub3 mutant strain, at 50.0 µM, stronger effect = higher value. The method, boiled down: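 Whole-cell yeast assay. The mutant strain was incubated with compounds, and growth inhibition was determined by comparison with vehicle-treated cells.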
The nature of test [6]: NCI Yeast Anticancer Drug Screen. Data for the mlh1 rad18 strain (AID 175). As to conditions: S. cerevisiae mlh1 rad18 strain growth inhibition; at 50.0 µM; stronger effect = higher value. The method, boiled down:
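Read-out is yeast growth inhibition, calculated against vehicle-only controls. The compound was applied to a strain engineered with DNA damage repair alterations.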

Where “and” joins values, the source holds several entries; their conditions need not be identical. Identical values can stand only once. Compounds without any hit were thinned out: in the full panel of roughly 79,000, 15% have a hit. Unmarked numbers belong to inactive results. Calls of active or inactive are those of the source. Cut-off read from the data, not from the text of the source: active = growth inhibition above about 70%; inactive = the rest.

For the molecule `CC(=O)NNC(=O)C(Cl)Cl`, the growth inhibition in test [1] is 5.45%; in test [2], -3.75%; in test [3], 8.45%; in test [4] it was 8%; in test [5], 4.15%; in test [6], 25.4%.
In the case of `NC(=NC(c1ccccc1)c1ccccc1)N[N+](=O)[O-]`, the growth inhibition was -4.1% in test [1]; 5.3% in test [2]; -12.6% in test [3]; 2.95% in test [4]; 7.45% in test [5]; -17.9% in test [6].
Take `CC1=NN(c2ccccc2)C(=O)C1N=Nc1ccc([As](=O)(O)O)c(O)c1` (centres undefined): the growth inhibition in test [1] is 15.9%; in test [2], -8.6%; in test [3] it was -6.8%; in test [4], -19.9%; in test [5], -26.5%; in test [6], -3.65%.
`Cc1cccc(N=Nc2ccc(N(C)C)cc2)c1`: the growth inhibition in test [1] was -8.45%; in test [2] it was -36.6%; in test [3], 2.4%; in test [4] it was -29.6%; in test [5] it was -8.6%; in test [6] it was -13.3%.
Regarding `CN1C(=O)NC(C)(c2cccc(N(CCCl)CCCl)c2)C1=O` (centres undefined), the growth inhibition in test [1] is 5.5%; in test [2], 24.2%; in test [3], 10.8%; in test [4], 8.2%; in test [5], -13.9%; in test [6], 27.6%.
Turning to `COC1=CC23CCCN2CCc2cc4c(cc2C3C1O)OCO4` (centres undefined), the growth inhibition in test [1] is -6.9% and 0.4% and -9.15%; in test [2] it was -23.4% and -25.8% and -28.7%; in test [3] it was 16.3% and 17.1% and 15.6%; in test [4] it was 4% and 8.1% and 2.4%; in test [5], -12.8% and -5.35% and -6.25%; in test [6], -3.85% and -1.8% and -36%.
Regarding `O=C1NC(=O)C2(O)NC(=O)NC2(O)N1` (centres undefined), the growth inhibition is -27.1% in test [1]; -9.5% in test [2]; 3.15% in test [3]; -10.8% in test [4]; -22.4% in test [5]; 18.1% in test [6].
Turning to `O=C1C2CCN(CC2)C1(CO)CO`, the growth inhibition in test [1] is -4.4%; in test [2], -4.25%; in test [3], -26.6%; in test [4], -58.1%; in test [5], -30.4%; in test [6], -20.2%.
As for `O=[N+]([O-])c1ccccc1-c1ccccc1`, the growth inhibition is 24.3% in test [1]; -27.8% in test [2]; 7.05% in test [3]; 13.2% in test [4]; -21.8% in test [5]; 2.25% in test [6].
Consider `C[CH2][Sn]([CH2]C)([CH2]CC(=O)OC)[CH2]CC(=O)OC`, for which the growth inhibition in test [1] is 20.4%; in test [2] it was 18.4%; in test [3], 1%; in test [4] it was -11%; in test [5], -24.2%; in test [6], -64.2%.
In the case of `CCCCCCCCOC(=O)c1ccccc1C(=O)OCCCCCCCC`, the growth inhibition is -0.95% in test [1]; -3.35% in test [2]; 18.6% in test [3]; 9.25% in test [4]; -3.95% in test [5]; -5.5% in test [6].
With `Clc1ccc(Br)cc1`, the growth inhibition was 4.25% in test [1]; -1.55% in test [2]; -5.75% in test [3]; -7.95% in test [4]; 0.45% in test [5]; -1.35% in test [6].
As to `COc1ccc2ccc3oc([N+](=O)[O-])cc3c2c1`, the growth inhibition is 14.8% in test [1]; 25.7% in test [2]; -23.9% in test [3]; -14% in test [4]; -36% in test [5]; -36% in test [6].
For `C[N+](C)(C)CC(=O)O`, the growth inhibition was -4.3% and -7.25% in test [1]; -10.6% and 10.3% in test [2]; -20.4% and -6% in test [3]; 10.8% and -11.2% in test [4]; -29.2% and 3.4% in test [5]; -2.65% and -7% in test [6].
As to `CC(C)OP(=O)(CP(=O)(OC(C)C)OC(C)C)OC(C)C.[CH3][Sn]([Br])([Br])[Br]`, the growth inhibition is -27.4% in test [1]; -23.6% in test [2]; -32.5% in test [3]; 6.7% in test [4]; -19.1% in test [5]; -23% in test [6].
As to `CC(C)=CC1C(C(=O)OCc2ccc(Cl)c(Cl)c2)C1(C)C` (centres undefined), the growth inhibition in test [1] was 4.25%; in test [2], -2.5%; in test [3], 8.9%; in test [4], 16.9%; in test [5] it was 8.9%; in test [6], 5.25%.
On to `CCOC(OCC)c1ccc(N(C)C)cc1.[C-]#[O+].[C-]#[O+].[C-]#[O+].[Cr]`, for which the growth inhibition in test [1] was -8.25%; in test [2], -30.2%; in test [3] it was 37.8%; in test [4], -4.5%; in test [5], -8.3%; in test [6], 4.6%.
For `Oc1ccc(CCNCc2cc3c(cc2Br)OCO3)cc1`, the growth inhibition was 18.7% in test [1]; 12% in test [2]; -11.1% in test [3]; 1.2% in test [4]; 32.9% in test [5]; 21.9% in test [6].
For the molecule `O=C(NC(CSC(c1ccccc1)(c1ccccc1)c1ccccc1)C(=O)O)OCc1ccccc1` (centres undefined), the growth inhibition is 63.7% in test [1]; 99.5% (active) in test [2]; 98.5% (active) in test [3]; 51.9% in test [4]; 47.6% in test [5]; 58.8% in test [6].
